Among the data in the supplement of paper PMC6555819 are PBM binding z-score values, retold here.

This assay concerns VDR:RXRa (NR concentration 270 nM, RXRa partner concentration 90 nM). Put plainly: PBM binding z-score (relative to random genomic background probes); higher = stronger binding; sequences stand for … in GC…GCGATTGACAGCGTAGAATGAAGG
Here is the method: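 Protein-binding microarray (Agilent 4x180K custom design, double-stranded 60-nt probes: 5' GC cap, 34-nt variable region, 24-nt constant primer region; full probe sequence given). Purified or IVT nuclear receptor:RXRα heterodimers (3:1 NR:RXRα, mostly 270:90 nM) or homodimers were incubated for 1 h in PBS with 2% milk and no ligand, then detected with Alexa488 antibodies. Fluorescence from o1-orientation probes (~5 replicates averaged) was converted to z-scores against 500 random hg19 background probes. Variable regions are seed direct-repeat (DR0–DR5) sites, all their single-nucleotide variants and half-site ablations.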
As for CAGCCTAGGTCAGGGCCAGTATGGGAGGAACGTT, the PBM binding z-score was -0.0336.

The sequence TCTAGTTGGTCACGGAGGTAACACACGACGGGTA returned a PBM binding z-score of 1.03.

CAAACTAGGTCATGAAAGGTCAAAGTCGAATGAC came in with a PBM binding z-score of 6.73.

With CAGACTGGGGCAGAAAGGTTACCATACCATCCGG, the PBM binding z-score was found to be 1.44.

Take CCTCGGAGGACAACAGGAGGTCAGAGTTGCCAGA: the PBM binding z-score is 1.97.

Consider TGAATGATGTTAAAGATCAGGGAACGTGGCGTCG, for which the PBM binding z-score was -0.0975.

For CCGACTGGGGCATAAGGTTACGATAAGCCAGCCC, the PBM binding z-score came out at 0.321.

Take ATCTCTAGGTAAAGTTCAGTGAAAGATCGATAGA: the PBM binding z-score stood at 1.73.

ATCTCTAGGTAAGACTCAGTTCAGCGAAGAACGC had a PBM binding z-score of 0.97.

With ATATGTAGGTTTAGGGTCATTCAGGTTGGTTCGC, the PBM binding z-score is 5.54.

The sequence CAAACTAGGTCACCGGAAGGTCAAAGTGCGCATG registered a PBM binding z-score of 6.18.

Turning to TCTAGCAGTCCAGAGGGTCACTCAAGAGGTACGG, the PBM binding z-score was 1.69.

For TAGCCTACGTCATGGGCCAGTATACCACGCGAAC, the PBM binding z-score was -0.472.

The sequence CCTTGCAGGCCAGGGTCACTCAAGCATTTCGCTT came in with a PBM binding z-score of 2.69.

TCTAGTAGATCAAGCAGGTTAAGAAAGCCTGAGT: the PBM binding z-score was determined as 0.576.

Sequence TAGCCGAGGTCATGGGCCAGTATACCACGCGAAC registered a PBM binding z-score of 5.46.

Consider CCTAGTTGGTTAGGAGGTCACACACCGGATATGA, for which the PBM binding z-score came to 3.56.

Turning to CTCGAAAGGTCGTGCACAGGTGAGTATACCAAAC, the PBM binding z-score is 3.8.

Sequence CCTACTGGGCCATTCAGAGGTCATTCATCATATG came in with a PBM binding z-score of 4.26.

Sequence GGAAAGAGGGCAAAGTTGATAGCATCTGTCGACG displayed a PBM binding z-score of 1.53.

For the sequence TCTTGTAGATGAAGCAGGTTAAGAAAGCCTGAGT, the PBM binding z-score was determined as 0.456.

In turn, TCGAGTAGGTTAGTCGGGGCATTCATCCAACATA returned a PBM binding z-score of 2.37.

TATACAGGGTCAAAGGCCTGAGTACGAATGTCGA displayed a PBM binding z-score of 4.53.

In turn, ATACCAAGGTGATCGTGAGGTGGTTGATACTAAC displayed a PBM binding z-score of -0.0231.

As for CGAACTAGGGCAAGGACAGTGAATCTCCGCACGC, the PBM binding z-score was -0.473.

Take CAAACTAGGTCAAGAGGTCAGAGTCCGCTTCCCG: the PBM binding z-score was 4.89.

CCATACAGGTGAGAAGGTAACTCAGCCTCGATTA came in with a PBM binding z-score of 0.121.

For the sequence TAGCCCAGGTCATGCGGGCCAGTATAGTGTCGGC, the PBM binding z-score was 3.7.

Regarding ACTATTAGTTGACACGAGGGCAACCGATAGGTTG, the PBM binding z-score turned out to be 1.4.

Sequence CGTCCAAGGTCAGAGAGGTAAGTGAATGCCGAGT returned a PBM binding z-score of 4.27.

The sequence CCAGACAGGTGAAAGGTAACTCTGTCTGGTACGC showed a PBM binding z-score of 0.668.

CCTACTGGGCCACGAAAGGTCAATGATTCAGTGA gave a PBM binding z-score of 3.4.

The sequence TCATATAGGTAAATGCTAGGTGAGAGTCCGATCT registered a PBM binding z-score of 0.644.

In turn, TCTAGTTGGTCACGGAGGTCAAACACGACGGGTA came in with a PBM binding z-score of 6.21.

Turning to CCTACTGGGCCATTCAGTGGTCATTGATCATATG, the PBM binding z-score was -0.487.

In the case of GCGACTGGTGCAAAGCAGGTTACCATAAGGTTGG, the PBM binding z-score was -0.134.

In the case of GATACCGGGTCAGCTAGAGGCCAGAGTATGGAAA, the PBM binding z-score amounted to 2.26.

Sequence GGAACGAGGGCAAAGTTTATAGCATCTGTCGACG showed a PBM binding z-score of 1.92.

ATAAGTAGGTTAAGGGTCATTCAGGTTGGTTCGC: the PBM binding z-score amounted to 5.89.

GCATATAGGTAAAACAAGGTGAAAGTCCGATTGT had a PBM binding z-score of 0.401.
